# In the library only some 2.8% were active in any assay of this set; here they are far more common.
# B2AR arrestin ag – ADRB2 beta-arrestin recruitment; 44,000 tested, under 10 active; AID 1347077; HTLA Tango cells, beta-arrestin recruitment, luciferase luminescence, 18 h; Potency, µM (titrated, usually from 46.1 µM), hits mostly activators;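 further: potency means the concentration at half of the fitted maximal effect; 0% = DMSO and full agonism = EC100 isoproterenol or metaproterenol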
# Target sequence (P07550 whole entry, looked up): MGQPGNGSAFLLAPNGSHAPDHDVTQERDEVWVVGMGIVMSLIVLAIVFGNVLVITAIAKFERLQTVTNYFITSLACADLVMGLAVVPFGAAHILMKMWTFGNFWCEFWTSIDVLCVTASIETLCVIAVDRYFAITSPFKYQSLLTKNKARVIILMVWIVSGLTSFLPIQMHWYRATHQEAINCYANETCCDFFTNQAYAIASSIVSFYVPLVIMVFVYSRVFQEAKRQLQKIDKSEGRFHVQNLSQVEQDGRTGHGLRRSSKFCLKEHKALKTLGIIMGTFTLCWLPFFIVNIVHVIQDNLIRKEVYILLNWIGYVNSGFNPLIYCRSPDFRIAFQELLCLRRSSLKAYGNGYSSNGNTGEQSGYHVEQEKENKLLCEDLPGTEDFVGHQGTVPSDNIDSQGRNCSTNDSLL
#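 Tango cell line, 1% FBS DMEM; cpd titration up to 46 microM; 18 hr, 37 degrees C, 5% CO2. Luciferin/ATP substrate mix added, 15 min RT, luminescence. %Activity, CRC fitting, curve-class categorization.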
# TSG101-PTAP inh – inhibitors of HIV-1 PTAP binding to human TSG101, validation; AID 1347069; Q99816; Potency, µM (highest dose often 115 µM), actives largely listed as inhibitors; Fluorescence polarization, FITC-PTAP peptide/Tsg101, 20 min; 44,000 tested, under 10 active; further: potency means the concentration at half of the fitted maximal effect; 0% is about no effect
#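 Read-out is FITC fluorescence polarization. Compounds were added to Tsg101 binding domain (10 uM final), then FITC-PTAP peptide (50 nM final), 20 min at r.t. Total S+P intensity flags fluorescent compounds.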
# GALK inhibitor – inhibits human galactokinase; recombinant GALK, Kinase-Glo ATP luminescence, 1 h; Potency, µM (highest dose often 57.5 µM), without a hit: at the top dose activity, negative = inhibition, most hits filed as inhibitors; 44,000 tested, under 10 active; AID 1347072;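 further: plate controls were full GALK reaction for no effect and reaction lacking GALK for full effect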
#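 Human GALK (5 nM) was incubated with 35 uM ATP and 100 uM galactose in 20 mM HEPES pH 8.0 with MgCl2, NaCl, DTT and BSA for 1 h at room temperature. Remaining ATP was measured by Kinase-Glo Plus luminescence.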
# GALC G270D up – raises human GALC G270D mutant activity in cells; hit rate 0.1% among 45,000; Potency, µM (series often up to 57.5 µM), actives largely listed as activators; P54803; 145M-Twi-hGALC-G270D cells (Twitcher mouse brain line with human GALC G270D), HMU-beta-Gal fluorescence, 48 h; further: potency means the concentration at half of the fitted maximal effect; 0% is about no effect; nearly all actives have a fitted effect of over 65% in size
#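 Brain-derived Twitcher mouse 145M-Twi cells stably expressing human GALC-G270D or wild-type GALC, treated live, then residual GALC activity read by fluorescence of HMU-b-Gal substrate (0.1 mM final) in citrate-phosphate buffer pH 5.2 with sodium taurocholate. Signal increase indicates enhancement.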
# GPR32 ag – agonists of human resolvin D1 receptor DRV1 (GPR32). hit rate 2.5% among 48,000. CHO-K1 GPR32 beta-arrestin PathHunter luminescence, 90 min; zero percent set by DMSO-only wells. activation, % at 76.9 µM. O75388;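 active means activation of at least 60% and not above a set upper limit, about 1 call in 100 departs from these limits; inconclusive means activation of 40% to 60%, or above that upper limit; inactive means activation under 40%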; further: 0% is about no effect
#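 Agonism was scored by beta-Gal fragment complementation (chemiluminescent read, 1 h detection at ambient temperature) reporting beta-arrestin binding to GPR32 in engineered CHO-K1 cells. Compound treatment lasted 90 min at 37 C, normalized to a DMSO basal control.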
# FH mod – Identification of activators of human fumarate hydratase by quantitative high-throughput screening; hit rate 0.22% among 54,000; Potency, µM (series often up to 79.9 µM), for inactives: at the top dose activity change, negative = inhibition, usual class: inhibitors; FH coupled MDH/diaphorase resazurin fluorescence, 15 min; further: potency means the concentration at half of the fitted maximal effect; on the % scale 0 is the no-effect control and ±100 the full control effect; the screen sought activators but most active calls are inhibition curves; nearly all actives have a fitted effect of over 45% in size
# Active calls of the source: *; i = inactive; ? = inconclusive; nt = no result shown; ! = not active in a repeat; [ ] = dose if it differs, or a comment. Unless noted, the call rests on the fitted dose curve; in most records, active means well fitted curve in the direction sought with a large enough effect; inconclusive means small, poorly fitted or top-dose-only effect, or another doubt; inactive means no such curve, though single readings can be large; an effect the other way counts as inactive or inconclusive.
SMILES,B2AR arrestin ag,TSG101-PTAP inh,GALK inhibitor,GALC G270D up,GPR32 ag,FH mod
COc1ccc(NC(=O)CCc2nc3cccnc3n2-c2ccccc2)cc1Cl,i,i,4.4%,i,10.1,1.0%
COc1ccc(-c2nnc(SCC(=O)N3CCC(C)CC3)o2)cc1,i,i,1.6%,i,78.0*,-8.2%
CN1CCCCC1CCN1c2ccccc2Sc2ccc(S(C)=O)cc21 (centres undefined),nt,nt,nt,i,64.5*,5.2%[53.3 µM]
COc1cc2[nH]c(=O)n(CCCCCC(=O)N3CCN(c4cccc(C(F)(F)F)c4)CC3)c(=O)c2cc1OC,i,i,0.0%,i,63.1*,?
Cc1cc(-n2c(C)nc3ccccc3c2=O)ccc1NC(=O)c1ccccc1[N+](=O)[O-],i,i,1.4%,i,94.0*,1.8%
O=C(Nc1ccccc1F)c1ccc(Cn2nc(N3CCN(c4ccccc4)CC3)ccc2=O)o1,i,i,3.3%,i,90.1*,-10.4%
CC(NC(=O)Cc1cc(F)cc(F)c1)C(=O)NC1C(=O)N(C)c2ccccc2-c2ccccc21 (centres undefined),nt,nt,nt,nt,nt,6.8%
CC(C)c1ccc(S(=O)(=O)c2cnc(SCC(=O)Nc3cccc(C(F)(F)F)c3)nc2N)cc1,i,i,6.3%,i,76.4*,?
C=C1C(OC2OC(CO)C(O)C(O)C2O)CC2C(C)(C)C(O)CCC2(C)C1CC/C(C)=C\COC(=O)CC(=O)O (centres undefined),nt,nt,nt,nt,nt,-8.5%[20.6 µM]
OC1C=C2C3CN(Cc4cc5c(cc43)OCO5)C2CC1O (centres undefined),nt,nt,nt,nt,nt,6.5%
Cc1cc2c(C(C)C)c(O)c(O)c(C=O)c2c(O)c1-c1c(C)cc2c(C(C)C)c(O)c(O)c(C=O)c2c1O,nt,nt,nt,i,-19.4,28.2µM*!
O=C(Nc1c(-c2cccs2)nc2ccccn12)c1ccc(Cl)cc1,nt,nt,nt,nt,nt,-2.9%
COc1ccc(Cl)c(Nc2nc3ccccc3nc2NS(=O)(=O)c2cccc(NC(=O)C(C)(C)N)c2)c1,nt,nt,nt,nt,nt,-26.8%
Cc1ccc(CNC(=O)Cn2nc(N3CCN(c4ccccc4)CC3)ccc2=O)cc1,i,i,3.9%,i,32.1,5.1%
C[C@@H]1O[C@@H](O[C@H]2CC[C@@]3(C)[C@H](CC[C@@H]4[C@H]3C[C@@H](O)[C@]3(C)[C@@H](C5=CC(=O)OC5)CC[C@]43O)C2)C[C@H](O)[C@@H]1O[C@H]1C[C@H](O)[C@H](O[C@H]2C[C@H](O)[C@@H](O)[C@@H](C)O2)[C@H](C)O1 (stereo in doubt),nt,nt,nt,nt,nt,11.7%
CCOc1cccc(NC(=O)C2CC(=O)N(CC)C(=Nc3ccc(F)cc3)S2)c1 (centres undefined),i,i,-1.0%,i,80.5*,-21.7%
CCN1C(=O)c2cccc3c(S(=O)(=O)Nc4ccc(O)c(C(=O)O)c4)ccc1c23,i,i,5.6%,i,-36.1,31.6µM*
CCOC(=O)c1ccc(NC(=O)c2cnc(N3CCCC3)nc2C)cc1,i,i,-3.1%,i,96.4*,-5.0%
C=CCC1=C[C@]2(OC)[C@H](C)[C@@H](c3ccc(OC)c(OC)c3)O[C@]2(OC)CC1=O,nt,nt,nt,nt,nt,-3.3%[53.3 µM]
CC(C)CC1NC(=O)C(C(C)c2ccccc2)NC(=O)C(C(C)C)NC(=O)C(C)NC(=O)CCCNC(=O)C(Cc2c[nH]c3ccccc23)NC(=O)C(C)NC1=O (centres undefined),nt,nt,nt,nt,nt,-0.7%[20.6 µM]
OC1(c2ccc(Cl)c(C(F)(F)F)c2)CCN(CCCC(c2ccc(F)cc2)c2ccc(F)cc2)CC1,nt,nt,nt,i,64.5*,-22.1%
O=C(NCCCN1CCN(c2ccc(F)cc2)CC1)c1cc2c(s1)-c1ccccc1OC2,i,i,4.4%,i,80.4*,?
O=C(Nc1ccccc1F)c1nc(SCc2ccccc2F)ncc1Cl,?,i,-5.2%,i,-4.7,-1.3%
CC(C)Oc1ccc(C(=O)N2CCN(CCc3ccccn3)CC2)cc1,i,i,0.9%,i,26.8,1.5%
O=S(=O)(NCCc1csc(-c2ccc(F)cc2)n1)c1ccc(Cl)cc1,i,i,-1.9%,i,63.6*,?
SMILES,B2AR arrestin ag,TSG101-PTAP inh,GALK inhibitor,GALC G270D up,GPR32 ag,FH mod
Cc1ccc(-n2ncc3c(NCCc4ccccc4)ncnc32)cc1,i,i,-2.4%,i,93.5*,-3.0%
COC(=O)c1ccc(NC(=O)CCS(=O)(=O)c2ccc(Br)s2)cc1,i,i,-14.6%,i,-13.5,-3.4%
COc1ccc(C(=O)NCC(c2cccs2)S(=O)(=O)c2ccc(C)cc2)cc1 (centres undefined),i,i,-3.1%,i,9.7,-24.4%
Cc1c(-c2ccc(Cl)cc2)c(=O)oc2c(CN3CCOCC3)c(O)ccc12,i,i,1.4%,i,-1.3,-10.0%
CSc1ccc(CNC(=O)Cn2nc(N3CCN(c4ccccc4)CC3)ccc2=O)cc1,i,i,-0.7%,i,94.5*,-8.6%
Oc1cccc(C(Nc2ccccn2)c2ccc3cccnc3c2O)c1Cl (centres undefined),?,i,0.0%,nt,81.0*,nt
CCn1c(=O)cc(OCC(=O)N2CCN(c3ccc(OC)cc3)CC2)c2ccccc21,i,i,1.8%,i,80.8*,-13.4%
O=C(CCNS(=O)(=O)c1ccc2c(c1)CCN2C(=O)C1CC1)Nc1ccc(F)cc1F,i,i,4.1%,i,84.6*,6.8%
Nc1nc(SCC(=O)Nc2cccc(C(F)(F)F)c2)n[nH]1,i,i,-2.3%,i,14.6,-3.2%
O=C(c1ccc2c(c1)CCN2S(=O)(=O)c1ccccc1)N1CCN(c2cccc(Cl)c2)CC1,i,i,7.9%,i,-15.6,-20.0%
Cc1ccc(S(=O)(=O)Nc2cc3c(cc2N2CCOCC2)n(C)c(=O)n3C)cc1,i,i,-8.5%,nt,-0.4,nt
CN1C[C@H](C(=O)N[C@]2(C)O[C@@]3(O)[C@@H]4CCCN4C(=O)[C@H](Cc4ccccc4)N3C2=O)C[C@@H]2c3cccc4[nH]cc(c34)C[C@H]21,nt,nt,nt,i,-18.0,-16.5%[53.3 µM]
COc1ccc2[nH]cc(CCNC(=O)Nc3c(C)cccc3C)c2c1,i,i,1.0%,i,32.2,-7.0%
CC(=O)NC(C(=O)OC1CCC(C)(C)C2CC=C3C(=O)OCC3(O)C12C)C(C)C (centres undefined),nt,nt,nt,nt,nt,-2.6%[53.3 µM]
